# Compounds without any hit were thinned out: in the full panel of roughly 83,000, 20% have a hit.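 Note: values are percent growth. 100 is the growth of untreated cells, values between 100 and 0 indicate rising inhibition; between -100 and 0 indicates cell death.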 Values without a mark were called inactive. Calls of active or inactive are those of the source. How the source made its calls: active means growth percent below 10; inactive means the rest.
# Key:
# Assay in all cases: NCI-60 one-dose screen, 48 h (100 = growth as untreated, 0 = no growth, -100 = all killed)
# Conditions in all cases: 10 µM unless noted
# [1] = test system: RPMI-8226 leukemia
# [2] = test system: OVCAR-8 ovarian
# [3] = test system: OVCAR-5 ovarian
# [4] = test system: OVCAR-4 ovarian
# [5] = test system: SK-OV-3 ovarian
# [6] = test system: IGROV1 ovarian
# [7] = test system: OVCAR-3 ovarian
# [8] = test system: HS 578T breast
# [9] = test system: NCI/ADR-RES ovarian
# [10] = test system: T-47D breast
# [11] = test system: MDA-MB-435 melanoma
# [12] = test system: SW-620 colon
# [13] = test system: MCF7 breast
# [14] = test system: HCT-116 colon
# [15] = test system: HCC-2998 colon
# [16] = test system: KM12 colon
# [17] = test system: MDA-MB-468 breast
# [18] = test system: BT-549 breast
# [19] = test system: SR leukemia
SMILES,growth [1],growth [2],growth [3],growth [4],growth [5],growth [6],growth [7],growth [8] [%],growth [9],growth [10],growth [11],growth [12],growth [13],growth [14],growth [15],growth [16],growth [17],growth [18],growth [19]
O=C(NNc1nc2cc(F)ccc2n2c(CN3CCCCC3)ccc12)c1cnccn1,-2.84% (active),-84% (active),-69.5% (active),-45.5% (active),-63.7% (active),-3.63% (active),-45.9% (active),23.7,-31.5% (active),-61.5% (active),-46.3% (active),2.86% (active),-55.9% (active),-86.9% (active),-65.2% (active),-29.8% (active),-62.8% (active),–,–
COc1ccc(C(=O)/C=C/c2c(F)cccc2Cl)cc1S(N)(=O)=O,-10.1% (active),3.5% (active),25%,42.9%,27%,21.6%,-63.4% (active),27,12.2%,-5.64% (active),6.73% (active),4.6% (active),-4.58% (active),-89.6% (active),-46.2% (active),-41.1% (active),-3.57% (active),–,–
COc1ccc(C(=O)/C=C/c2cccc(Br)c2)cc1S(N)(=O)=O,-15.9% (active),-95.1% (active),-92% (active),7.28% (active),8.53% (active),-33.7% (active),-47.7% (active),30.8,-21.5% (active),-71.4% (active),-5.65% (active),-19.8% (active),-77.2% (active),-99.2% (active),-92.8% (active),-62.8% (active),-53.9% (active),–,–
O=C(/C=C/c1ccc(O)c(O)c1)NC1CCOC1O (centres undefined),97.4%,95.7%,114%,108%,94.8%,111%,103%,89.1,105%,92.8%,101%,109%,90.7%,103%,99.2%,102%,109%,108%,–
NS(=O)(=O)c1ccc(-n2cc(-c3cccc(NC(=O)c4cc(Cl)cc(Cl)c4)c3)nn2)cc1,92.6%,26.8%,81.2%,73.6%,90.2%,101%,48.2%,89.2,92.7%,48%,50.4%,54.7%,37.1%,45.4%,51%,2.24% (active),72.8%,–,–
Cc1c(C(=O)NNC(=O)c2ccc(Cl)cc2)nnn1-c1ccc(Br)cc1,–,103%,95.2%,96.5%,90.2%,105%,115%,–,97.5%,93%,100%,–,84.3%,89.5%,105%,104%,95.6%,96.5%,84.3%
CC(=O)Oc1ccc(/C=C/C(=O)N[C@@H](Cc2ccccc2)C(O)C(=O)NCc2ccccc2)cc1OC(C)=O (some centres undefined),69.8%,75.9%,113%,77.3%,91.5%,62.5%,84.7%,84.8,104%,90.9%,71.7%,93.2%,81.9%,78.4%,96.3%,86.3%,78.1%,81.6%,–
O=C1C(=Nc2ccc(F)c(Cl)c2)c2cccc3cccc1c23,8.45% (active),3.58% (active),94.7%,86.1%,87.4%,66.4%,25.3%,89.9,84.1%,45.3%,-42% (active),35.8%,16.1%,19%,108%,55%,88.4%,–,–
CCOC(=O)C1=C(N)N(c2ccccc2)C2=C(C(=O)CC(C)(C)C2)C1c1ccccc1Cl (centres undefined),–,83.6%,86.8%,74.6%,–,92%,62.7%,93.4,74%,52%,73.1%,74.6%,56.5%,41.3%,85.6%,58.4%,50.2%,78.6%,32.5%
Cc1cc(N=C2NC(=O)CS2)n[nH]1,144%,106%,99.6%,123%,121%,99.8%,105%,102,111%,101%,113%,103%,-92.2% (active),103%,112%,101%,–,–,–
COc1ccc(NC(=O)Nc2ccc(OCc3ccc(F)cc3)cc2)cc1,–,40.2%,72.9%,20%,–,78.1%,58.5%,29.4,51.2%,84.7%,83%,73.6%,57.6%,58.1%,90.8%,93.3%,77.5%,84.9%,78.7%
COCOc1cc2oc(C(=O)N[C@@H](Cc3ccccc3)C(O)C(=O)NCc3ccccc3)c(C)c(=O)c2cc1OCOC (some centres undefined),99.3%,22.2%,91.8%,43.9%,33.4%,101%,99%,71.4,98.5%,98%,38.9%,103%,67.5%,-15.3% (active),114%,64.8%,79.9%,95.9%,–
CSc1ccccc1NC(=O)c1ccc2nnn(/C(C#N)=C/c3ccccn3)c2c1,–,-86.6% (active),-95% (active),-96.5% (active),63.1%,-81.8% (active),-81.9% (active),–,-44.2% (active),-73.2% (active),-55.8% (active),–,-81.4% (active),-96.5% (active),-97.8% (active),-66.9% (active),-92% (active),-99.5% (active),-5.23% (active)
COc1cccc(COc2ccc(NC(=O)Nc3ccc(Cl)c(C(F)(F)F)c3)cc2)c1,13.5%,31.9%,69.8%,45.2%,35.6%,25.8%,27.6%,26.7,47.1%,19.5%,58.9%,49.3%,24.3%,18.8%,46.8%,6.06% (active),2.67% (active),37.9%,–
CSc1ccc(NC(=O)c2ccc3nnn(/C(C#N)=C/c4ccccn4)c3c2)cc1,–,-60.6% (active),-78.6% (active),-97.4% (active),25.5%,-76.7% (active),-70.7% (active),–,-83.9% (active),-73.4% (active),-78.4% (active),–,-71.3% (active),0.694% (active),-70.6% (active),-70.4% (active),-71.3% (active),-70.4% (active),-6.85% (active)
COc1cc2c(c(OC)c1OC)C(=O)CC(c1cccc(NC(=O)c3cccc([N+](=O)[O-])c3)c1)O2 (centres undefined),8.29% (active),10.2%,79.3%,27.1%,64.2%,27%,19.4%,25.1,14.5%,18.6%,-16.8% (active),34.9%,12.3%,16.4%,76.4%,2.26% (active),8.62% (active),-7.24% (active),–
CSc1ccc(C(=O)Nc2ccc3nnn(/C(C#N)=C/c4ccccn4)c3c2)cc1,–,10%,-77.4% (active),37%,64.4%,-44.9% (active),-30.8% (active),–,11.2%,-45.3% (active),-20.9% (active),–,-79% (active),-5.03% (active),-76.3% (active),-57.1% (active),-69.1% (active),-67.9% (active),-9.41% (active)
O=c1c2ccccc2nc(-c2ccccc2)n1/N=C/c1ccc2ccccc2c1,–,50.6%,69.4%,85.8%,68.5%,55.6%,67.4%,–,53.5%,56.4%,–,–,34.2%,22.1%,57.5%,45%,67.2%,51.8%,11.5%
